Laboratory results reported in PubChem BioAssay (Tox21).
Records with an inconclusive call do not appear. The source made the active and inactive calls. Unless noted, calls come from the whole dose curve.

Key:
[1] = qHTS assay to identify small molecule agonists of the vitamin D receptor (VDR) signaling pathway - cell viability counter screen (AID 743224; active = well fitted curve in the direction sought with a large enough effect in the repeat runs; an effect the other way counts as inactive or inconclusive; note: series mostly up to about 63 µM; nearly all actives have a fitted effect of over 50% in size)
How it was run: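 Cytotoxicity counter screen: VDR-bla cells, 16 h compound exposure at 37C, 5% CO2; CellTiter-Glo luminescence, 30 min RT, same wells as bla read.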

[2] = qHTS assay to identify small molecule agonists of the NFkB signaling pathway (AID 1159509; active = well fitted curve in the direction sought with a large enough effect in the signal ratio in the repeat runs, not every such curve was filed as active; the % refers to the signal ratio; note: series mostly up to about 61 µM)
How it was run: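 Readout: FRET fluorescence, 405 nm excitation, 460/530 nm emission; beta-lactamase expression disrupts FRET. Cells: ME-180 stably carrying NF-kB-driven bla reporter. Compound exposure 5 hr, 37 C, 5% CO2.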

[3] = qHTS assay to identify small molecule agonists of the NFkB signaling pathway - cell viability counter screen (AID 1159515); note: series mostly up to about 61 µM; nearly all actives have a fitted effect of over 55% in size
How it was run: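 ME-180 NFkB-bla cells, 2,000/well; overnight attach; compound 5 hr, 37 C/5% CO2; LiveBLAzer substrate 1.5 hr RT; then CellTiter-Glo in same wells, 30 min RT, luminescence read.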

[4] = qHTS assay to identify small molecule agonists of the endoplasmic reticulum stress response signaling pathway (AID 1159516; active = well fitted activation curve with a large enough effect in the signal ratio in the repeat runs, not every such curve was filed as active; the % refers to the signal ratio)
How it was run: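 HeLa ESRE-bla reporter line; cpd 5 h, 37 C/5% CO2; LiveBLAzer B/G FRET substrate 2 h RT; ex 405, em 460/530 nm.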

[5] = qHTS assay to identify small molecule agonists of the endoplasmic reticulum stress response signaling pathway - cell viability counter screen (AID 1159517);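 note: HeLa cells carrying an ER stress response element beta-lactamase reporter; series mostly up to about 61 µM; nearly all actives have a fitted effect of over 50% in size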
How it was run: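 After overnight attachment, ESRE-bla HeLa cells were treated with Tox21 library compounds for 5 hr. CellTiter-Glo luminescence, read 30 min post-addition at room temperature, reported viability.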

[6] = qHTS assay to identify small molecule antagonists of the retinoid-related orphan receptor gamma (ROR-gamma) signaling pathway - cell viability counter screen (AID 1159520; active = well fitted curve in the direction sought with a large enough effect in the repeat runs; an effect the other way counts as inactive or inconclusive; note: nearly all actives have a fitted effect of over 50% in size)
How it was run: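 Cytotoxicity was read from cellular ATP (CellTiter-Glo luminescence) after 16 hr at 37 C with 1 uM doxycycline induction. The inducer was added 2 hr after compound transfer to Tet-on ROR gamma CHO cells.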

[7] = qHTS assay to identify small molecule agonists of the AP-1 signaling pathway - cell viability counter screen (AID 1159525); note: nearly all actives have a fitted effect of over 55% in size
How it was run: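 Intracellular ATP by Cell Titer Glo luminescence (30 min, RT) in the same ME-180 AP-1-bla wells after the 5 h compound exposure at 37 °C. Normalised to tetra n-octyl ammonium bromide and DMSO controls.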

[8] = qHTS assay to identify small molecule agonists of the AP-1 signaling pathway (AID 1159526)
[9] = qHTS assay to identify small molecule antagonists of the vitamin D receptor (VDR) signaling pathway - cell viability counter screen (AID 743225; active = well fitted curve in the direction sought with a large enough effect in the repeat runs; an effect the other way counts as inactive or inconclusive; note: nearly all actives have a fitted effect of over 50% in size)
How it was run: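 Parallel cytotoxicity test: VDR-UAS-bla HEK 293T, 3 nM (final) 1-alpha,25-dihydroxyvitamin D3 with test compound, 16 h, 37C. Endpoint is CellTiter-Glo luminescence in the same wells.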

[10] = biological target: Nuclear receptor ROR-gamma (Homo sapiens) (UniProt P51449); experiment: qHTS assay to identify small molecule antagonists of the retinoid-related orphan receptor gamma (ROR-gamma) signaling pathway (AID 1159521; active = well fitted curve in the direction sought with a large enough effect in the repeat runs; an effect the other way counts as inactive or inconclusive)
How it was run: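 Decreased RORE-driven luciferase luminescence indicates antagonism. Tet-on RORγ CHO cells received compound, then 1 uM final doxycycline 2 h later; signal read after 16 h incubation.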

Measured: Potency

CC(C)(C)C1CCCCC1=O (centres undefined)
inactive: [1] | [2] | [3] | [4] | [5] | [6] | [7] | [8]

CC(=O)OC(C)OC(C)=O
inactive: [1] | [9] | [2] | [3] | [4] | [5] | [6] | [7] | [8]

Cc1ncc(CO)c(CN)c1O
inactive: [1] | [2] | [3] | [4] | [5] | [6] | [7] | [8]

CCCOCCC
inactive: [1] | [2] | [3] | [4] | [5] | [6] | [7] | [8]

NCCCN1CCN(CCCN)CC1
inactive: [1] | [2] | [3] | [4] | [5] | [6] | [7] | [8]

CC1=C(O)C(=O)OC1C (centres undefined)
inactive: [1] | [2] | [3] | [4] | [5] | [6] | [7] | [8]

OCc1ccccc1O
inactive: [1] | [9] | [2] | [3] | [4] | [5] | [6] | [7] | [8]

CCN(O)CC
inactive: [1] | [9] | [2] | [3] | [4] | [5] | [6] | [10]

FC(F)(F)c1ccccc1
inactive: [1] | [2] | [3] | [4] | [5] | [6] | [7] | [8]

CCN1CC(CCN2CCOCC2)C(c2ccccc2)(c2ccccc2)C1=O (centres undefined)
inactive: [1] | [2] | [3] | [4] | [5] | [6] | [7] | [8]

FC(F)(F)C(Cl)(Cl)Cl
inactive: [1] | [9] | [2] | [3] | [4] | [5] | [6] | [7] | [8]

OCCN(CCO)c1ccccc1
inactive: [1] | [2] | [3] | [4] | [5] | [6] | [7] | [8]

COC(C)CCO (centres undefined)
inactive: [1] | [9] | [2] | [3] | [4] | [5] | [6] | [7] | [8]

FC(F)(F)C(F)(F)C(F)(F)C(F)(F)C(F)(F)C(F)(F)C(F)(F)C(F)(F)Br
inactive: [1] | [2] | [3] | [4] | [5] | [6] | [7] | [8]

O=C(O[C@@H](C(=O)O)[C@@H](OC(=O)c1ccccc1)C(=O)O)c1ccccc1
inactive: [1] | [9] | [2] | [3] | [4] | [5] | [6] | [7] | [8]

CCOC(=O)c1cc(=O)c2c(OCC(COc3cccc4oc(C(=O)OCC)cc(=O)c34)OC(=O)[C@@H](N)CCCCN)cccc2o1
inactive: [1] | [9] | [2] | [3] | [4] | [5] | [6] | [7] | [8]

CC/C=C\CCOC(=O)CCCCC
inactive: [1] | [2] | [3] | [4] | [5] | [6] | [7] | [8]

Cc1nnc(SCC2=C(C(=O)O)N3C(=O)[C@@H](NC(=O)Cn4cnnn4)[C@H]3SC2)s1
inactive: [2] | [3] | [4] | [5] | [6] | [7] | [8]

O=C(CCCl)NCc1ccccc1
inactive: [2] | [3] | [4] | [5] | [6] | [7] | [8]

CCCCCCCCCC/C=C/C#N
inactive: [1] | [9] | [2] | [3] | [4] | [5] | [6] | [7] | [8]

C=C(C)C(=O)OCCOP(=O)(O)O
inactive: [1] | [9] | [2] | [3] | [4] | [5] | [6] | [7] | [8]

CN(CC1(C)CCCO1)S(=O)(=O)c1ccc(Cl)c(S(N)(=O)=O)c1 (centres undefined)
inactive: [1] | [2] | [3] | [4] | [5] | [6] | [7] | [8]

CC(C)Nc1nc(N)nc(Cl)n1
inactive: [1] | [9] | [2] | [3] | [4] | [5] | [6] | [7] | [8]

O=C1CCC(C2CCCCC2)CC1
inactive: [1] | [2] | [3] | [4] | [5] | [6] | [7] | [8]

c1ccc(CN(CC2=NCCN2)c2ccccc2)cc1
inactive: [1] | [9] | [2] | [3] | [4] | [5] | [6] | [7] | [8]

O=C(O)c1cccc(Cl)c1Cl
inactive: [1] | [2] | [3] | [4] | [5] | [6] | [7] | [8]

CCC1(C)NC(=O)NC1=O (centres undefined)
inactive: [1] | [2] | [3] | [4] | [5] | [6] | [7] | [8]
